Values without a mark were called inactive.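 How the source made its calls: active = MAPPIT score above the 99th percentile of random reference set scores in the same batch; inactive = at or below it.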
Legend:
Test in all cases: MAPPIT interaction score (arbitrary units); higher = stronger binary interaction signal, active = hit call of the paper
Cdlc2 = conditions: MAPPIT configuration: N-N; pair source set: Finley_Y2H
Cdc5 = conditions: MAPPIT configuration: N-N; pair source set: DPIM
Cda5 = conditions: MAPPIT configuration: N-N; pair source set: Lit-BS-16
Cnb = conditions: pair source set: Lit-BM-16
Coprox = conditions: MAPPIT configuration: N-N; pair source set: RRS
CycG = conditions: MAPPIT configuration: N-N; pair source set: Finley_Y2H
c-cup = conditions: MAPPIT configuration: N-N; pair source set: Finley_Y2H
ix = conditions: MAPPIT configuration: N-N; pair source set: Finley_Y2H
Cpr47Eg = conditions: MAPPIT configuration: N-N; pair source set: Lit-BM-16
RpS13 = conditions: pair source set: Lit-BM-16
Sas-6 = conditions: pair source set: Lit-BM-16
cnn = conditions: pair source set: Lit-BM-16
Cpr56F = conditions: MAPPIT configuration: N-N; pair source set: Finley_Y2H
CkIIalpha-i3 = conditions: MAPPIT configuration: N-C; pair source set: screen_3
Cpr62Ba = conditions: pair source set: RRS
Cdc50 = conditions: MAPPIT configuration: N-N; pair source set: DPIM
Chd64 = conditions: MAPPIT configuration: N-N; pair source set: RRS
Cp190 = conditions: MAPPIT configuration: N-N; pair source set: Lit-BM-16
mod(mdg4) = conditions: pair source set: Lit-BM-16
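Further: HEK293T cells with Epo stimulation, STAT-responsive firefly luciferase reporter, fold induction versus unstimulated cells divided by the larger fold induction of two negative controls lacking either bait or prey.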

B1: Acp62F (protein)
chain: MTDMWSLKICACLGLLLLFKPIDSMGWQGPKVDCTANGTQTECPVACPETCEYSGNGPCVKMCGAPCVCKPGYVINERIPACVLRSDCPKDVVRKEDMLLGVSNFKCFSRNYNCS
Cdlc2
  MAPPIT interaction score: 2.6

B2: LTV1 (protein)
chain: MVKGKKPYIDRKKAVTFHLVHRSQHDPLVTDENAPQRVLLEAAARQQKPKDPEPPTDPAQRQEELKKFGIHFDDDYDYMQHLKKRENDVVWEFMENPNQARKQKVQDSEKPGPAPKLMLPSSVFASEFEESEGMLNKAAPQTLRLDWDPDVVAALDSDCENEELEDDFVIQAMAEGDSDDEEWDDEDGEEQSDMDFDSDDLNEDENEDELMDRLAPLMRERRFDDEEVKSRFTEYSMSSSVIRRNEQLSLLDDRFEKFYATYDDPELGDLALEDIEGNWHQKHPVVMQCFQEFKKKDKGIEYNKEWDRERIEKYRNVVEGEEDPTEELVEYEVDDPKQKKWDCESILSTYSNIYNHPKVIDEPRRSRRSSASTNPAPIQIDPKTGLPTNVLRGGVDGQLTAKALANLADESPAATGPKSLCAKSVLSTLSVLSIRPKDETHEEKKERKRLLKDYRNERRIEKKANTEAFKEEKKRQTHVKINQRTNQQGASIV
Cdc5
  MAPPIT interaction score: 1.03

B3: Cp36 (protein)
chain: MQLGLWFGILAIAATPLVSANYGPAGGHGHGHGHGQYLSGPNAGLEEYVNVASGGNQQAANQIASQAEIQPTPEEARRLGRVQAQLQALNADPNYQKLKNSEDIAESLAETNLASNIRQGKIKVVSPQFVDQHLFRSLLVPSGHNNHQVIATQPLPPIIVHQPGAPPAHVNSGPPTVVRGNPVIYKIKPSVIYQQEVINKVPTPLSLNPVYVKVYKPGKKIEAPLAPVVAPVYSQPREYSQPQGYGSAGAASSAAGAASSADGNAYGNEAPLYNSPAPYGQPNY
Cda5
  MAPPIT interaction score: 0.061

B4: Cpr47Eg (protein)
chain: MKFFIAFACLLAVALANEDANVLRAEQQVNVDGFAYAVELDNSVNVQQKGDLNGEEWVVKGSQSWTSPENVPVSIQYIADANGYQVVSANPPLPTPPPIPEAIQRSLEYIAAHPPSQ
Cnb; MAPPIT configuration: N-C
  MAPPIT interaction score: 1.11
Cnb; MAPPIT configuration: N-N
  MAPPIT interaction score: -0.0471

B5: Ilp6 (protein)
chain: MVLKVPTSKVLLVLATLFAVAAMISSWMPQVAASPLAPTEYEQRRMMCSTGLSDVIQKICVSGTVALGDVFPNSFGKRRKRDLQNVTDLCCKSGGCTYRELLQYCKG
Coprox
  MAPPIT interaction score: -0.378

B6: mldr (protein)
chain: MYNLRLLRNLLPIAGHAHPRWLASQHKRRPQPGSLPADRLDQLRSDLFERRHELSGAEWTEVRRSLVDGYKHINGHNVDAVILGVCSAPNQLSLAKSYVEFLRSRGSKPNAATLGRLLRVYNAAYHERPLSEAEQSEILQICRSLQAEHETLDASSCENVIHGLVATSGDDWQRGLPLLEMMKVTSTPSVAAYSALAEKAFSVATPEQELAWRLLEEMATARKPPKCEVYLALLNRLANETAQLPAQLSLLLQFLERHEILVSQRVAIRLQELSSQVPQLLHTRTTHLGGLGKCQSCQQHLQPVAISDEEFRQLSECFLERVLIRRDVFQRSTPEEVARFKKFVEKTAPYDCVIDGLNVAYSTGTKKTPQQLAKLVATVVRHFREQDKRVLVLGREHMRNWSKQAMHYVHCNASLFLTSNLSHDDPFLLYATLRSGQETDFFSRDLMRSHAFHLGTELKPIFRRWQQEHQFSLVTQTQTGQIIVKEPVRHRLCAHQVADTWHVPYCAQYTPHPTDSFEVPANWLCIQMKEQTIPATKTKTKTTR
CycG
  MAPPIT interaction score: -0.0303
c-cup
  MAPPIT interaction score: -0.00733
ix
  MAPPIT interaction score: 0.483

B7: Cnb (protein)
chain: MGNETSLPMDMCSNFDADEIRRLGKRFRKLDLDNSGALSIDEFMSLPELQQNPLVQRVIDIFDADGNGEVDFKEFIQGVSQFSVRGDKLSKLRFAFRIYDMDNDGYISNGELFQVLKMMVGNNLKDTQLQQIVDKTICFADKDEDGKISFDEFCSVVGNTDIHKKMVVDV
Cpr47Eg
  MAPPIT interaction score: 0.368
RpS13; MAPPIT configuration: N-C
  MAPPIT interaction score: 0.361
RpS13; MAPPIT configuration: N-N
  MAPPIT interaction score: -0.0673
Sas-6; MAPPIT configuration: N-C
  MAPPIT interaction score: 0.335
Sas-6; MAPPIT configuration: N-N
  MAPPIT interaction score: -0.212
cnn; MAPPIT configuration: N-C
  MAPPIT interaction score: -0.173
cnn; MAPPIT configuration: N-N
  MAPPIT interaction score: 0.273

B8: Uro (protein)
chain: MFATPLRQPAAANHQTPKNSAGMDEHGKPYQYEITDHGYGKDAVKVLHVSRNGPVHAIQEFEVGTHLKLYSKKDYYQGNNSDIVATDSQKNTVYLLAKKHGIESPEKFALLLARHFINKYSHVEEAHVHVEAYPWQRVCQEETRTNVNGKCENGVQGNCDFSSIDNRSLHNHAFIFTPTALHYCDVVIRRTDPKQTVITGIKGLRVLKTTQSSFVNFVNDEFRSLPDQYDRIFSTVVDCSWEYSDTENLDFLRAWQTVKNIIIRNFAGDPQVGVSSPSVQHTLYLSERQVLDVLPQVSVISMTMPNKHYFNFDTKPFQKIAPGDNNEVFIPVDKPHGTIYAQLARKNINSHL
Cpr56F
  MAPPIT interaction score: -0.112

B9: Timp (protein)
chain: MDLRKHLGLLTLLLVAVFAFYGRPADACSCMPSHPQTHFAQADYVVQLRVLRKSDTIEPGRTTYKVHIKRTYKATSEARRMLRDGRLSTPQDDAMCGINLDLGKVYIVAGRMPTLNICSYYKEYTRMTITERHGFSGGYAKATNCTVTPCFGERCFKGRNYADTCKWSPFGKCETNYSACMPHKVQTVNGVISRCRWRRTQLYRKCMSNP
CkIIalpha-i3
  MAPPIT interaction score: 0.0292

B10: Rad60 (protein)
chain: MSDDDCDIFSAARKRIPEIALPKNPYNLGNDSFSKEVDYDFIEDLPKKSTKTGKRKNPAATRKNPPKSQDDASPPKQAEHKAVEPEEDMRTERSLSPVSLLILEMEKKNGQQSDVEKHAKENDVGPVARRTRSSLNRSEMAPPPVSPTVEVPTQTKPKKRGQKKRTSLTTTTSNSASMEVSLPSIVGQNNEHISRRWTLAEVAARSKVVDSIDLVSAVAPRVEGFVNLDSEDEGEKEAPPVVEEENIFDNDNPTIEVALSWLGEIQIYKLRQHQKFKHLFKELASRNGIDENDITVDMYYNFVGPEDTPHSIGLKSFHTLTGHPTKSHNNNNVAAKIDYNPEALCRKPKKFQVKVQADKWKHPLVIPMKKTDNFKIIFIKCAEELNCDPRTIKLFFDGDLLDPNDTPNNQDMEGNEVIDLKIKA
Cpr62Ba; MAPPIT configuration: N-C
  MAPPIT interaction score: -0.181
Cpr62Ba; MAPPIT configuration: N-N
  MAPPIT interaction score: 1.45

B11: CaBP1 (protein)
chain: MRQLASILLLAFVVGSVSAFYSPSDGVVELTPSNFDREVLKDDAIWVVEFYAPWCGHCQSLVPEYKKLAKALKGVVKVGSVNADADSTLSGQFGVRGFPTIKIFGANKKSPTDYNGQRTAKAIAEAALAEVKKKVQGVLGGGGGSSSGGSGSSSGDDVIELTEDNFDKLVLNSDDIWLVEFFAPWCGHCKNLAPEWAKAAKELKGKVKLGALDATAHQSKAAEYNVRGYPTIKFFPAGSKRASDAQEYDGGRTASDIVSWASDKHVANVPAPELIEIINESTFETACEGKPLCVVSVLPHILDCDAKCRNKFLDTLRTLGEKFKQKQWGWAWAEGGQQLALEESLEVGGFGYPAMAVVNFKKMKFSVLKGSFSKDGINEFLRDISYGRGHTAPVRGAKKPAIVSVDPWDGKDGQLPTEEDIDLSDIDLDKDEL
Cdc50
  MAPPIT interaction score: 0.0074

B12: Aladin (protein)
chain: MAALSNLKQCPPFSTLPDLALRHNHIPELERYPQINLNSELLANPAGQRYYGGQSFVSVNEGVLKRIARSFFNGGFWKTLEEARSPETREQAPLIAQAGDLIAQFLGLATGLRILPHTQQLSAERIAQFVETRDWLNSDVRYLAWNQHFFCLAVAGVDDVVRIYTKSSSATTATVLKSPSQTQITCMAWRPLCASEIVIGCRQGLCFWEVDSTLHLGRTNAPSEIFKYPNNLPITSMQWNKDGTQLATASIGDRSIIIWQPDTGMMQPLKRLGPPGSLLKWSPDNDWLFAATVDRVFRVWNCHQQWTTERWVCGPGGYVQTACWSPCGRFLLFVSSAEPILYRLQFVQQSLLSSSADEKEILPIADLNACSIDANRTLVGGPAQQLAWDPHGNYLVVTFKATNCIAVFRTFIQKFDLQISAAYYLSGETAAEHPSFICFQPLYEDNDRSVLTIAWSSGRIQYYAFD
CycG
  MAPPIT interaction score: -0.0444

B13: GstS1 (protein)
chain: MADEAQAPPAEGAPPAEGEAPPPAEGAEGAVEGGEAAPPAEPAEPIKHSYTLFYFNVKALAEPLRYLFAYGNQEYEDVRVTRDEWPALKPTMPMGQMPVLEVDGKRVHQSISMARFLAKTVGLCGATPWEDLQIDIVVDTINDFRLKIAVVSYEPEDEIKEKKLVTLNAEVIPFYLEKLEQTVKDNDGHLALGKLTWADVYFAGITDYMNYMVKRDLLEPYPALRGVVDAVNALEPIKAWIEKRPVTEV
Chd64
  MAPPIT interaction score: 0.058

B14: su(Hw) (protein)
chain: MSASKEGKEKKGKLLGVENISPPKDKRPATRMKLLNDVGAGEDSEASTTTTTSRTPSNKQEKRGSVAGSRIKILNEEILGTPKTEKRGATKSTAPAASTVKILNEKKTPSATVTAVETTKIKTSPSKRKKMEHYVLQAVKSENTKADTTVTVVTEEDDTIDFILADDEEVVPGRIENNNGQEIVVTEDDEDLGEDGDEDGEDSSGKGNSSQTKIKEIVEHVCGKCYKTFRRVQSLKKHLEFCRYDSGYHLRKADMLKNLEKIEKDAVVMEKKDICFCCSESYDTFHLGHINCPDCPKSFKTQTSYERHIFITHSEFSDFPCSICNANLRSEALLALHEEQHKSRGKPYACKICGKDFTRSYHLKRHQKYSSCSSNETDTMSCKVCDRVFYRLDNLRSHLKQHLGTQVVKKPEYMCHTCKNCFYSLSTLNIHIRTHTGEKPFDCDLCDKKFSALVALKKHRRYHTGEKPYSCTVCNQAFAVKEVLNRHMKRHTGERPHKCDECGKSFIQATQLRTHSKTHIRPFPCEQCDEKFKTEKQLERHVKTHSRTKRPVFSCAECKRNFRTPALLKEHMDEGKHSPKQQRSSMRSAVKIMERTDCAICDKNFDSSDTLRRHIRTVHECDPDDIFGVEPHPSKRAKKDIESEEVVPVALNTSAGSLISSQTDGNGVVVREFLVDEGDGAAQTITLENETYTILPLDGAIEGEQLTDEAGVKPEAKKEEAQVSPVVKKEQRKSLAASLAAAIADNLEESCSEDDFSGEILTEEDIKLKENVGKLIDMLVDPPILKKYGWPNAPEETVLCKVIENCGHDLTKGGENYAELDYGSRMREYCKLLFTVVIHNDSIKSLLNNFPIDDVIEYVLGDEDQDEGGLDKDNESHSGDEEAVSVTGETKTNEIREKPEKKEVSAKSEKKEIVGKAVDKDNSEEVVRENKKKPVGEQEKA
Cp190
  MAPPIT interaction score: 0.105
mod(mdg4); MAPPIT configuration: N-C
  MAPPIT interaction score: 2.52
mod(mdg4); MAPPIT configuration: N-N
  MAPPIT interaction score: 0.317

B15: RpS13 (protein)
chain: MGRMHAPGKGISQSALPYRRTVPSWLKLNADDVKEQIKKLGKKGLTPSKIGIILRDSHGVAQVRFVNGNKILRIMKSVGLKPDIPEDLYHMIKKAVAIRKHLERNRKDKDGKFRLILVESRIHRLARYYKTKSVLPPNWKYESSTASALVA
Cnb; MAPPIT configuration: N-N
  MAPPIT interaction score: 0.219

Source: the supplement of paper PMC10105736
